Results filed as inconclusive are left out. Entries that show only a call come without a potency. Active and inactive are the calls of the source. Unless noted, the call rests on the fitted dose curve.
What was measured:
[1] = Nuclear factor erythroid 2-related factor 2/antioxidant responsive element (Nrf2/ARE) small molecule agonists: qHTS cell viability counter screen in human keratinocytes (AID 1919968; active means well fitted curve in the direction sought with a large enough effect in the repeat runs; an effect the other way counts as inactive or inconclusive; further: nearly all actives have a fitted effect of over 55% in size; further: potency means the concentration at half of the fitted maximal effect)
How it was run: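 Cells of the KeratinoSens line were plated at 1,500 per well and left for 5 h before compound transfer from DMSO stocks. After a 23 h incubation (37 C, 5% CO2), CellTiter-Fluor was added. Signal was taken as fluorescence intensity 1 h later.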

[2] = Nuclear factor erythroid 2-related factor 2/antioxidant responsive element (Nrf2/ARE) small molecule agonists: luciferase reporter gene qHTS assay in human keratinocytes (AID 1919969); further: nearly all actives have a fitted effect of over 35% in size; further: potency means the concentration at half of the fitted maximal effect
[3] = target: Gonadotropin-releasing hormone receptor (Homo sapiens) (UniProt P30968); assay: Human gonadotropin-releasing hormone receptor (GnRHR) small molecule agonists, calcium flux assay in GnRHR-HEK293 cells (AID 1920063); further: nearly all actives have a fitted effect of over 35% in size
Chain of Gonadotropin-releasing hormone receptor (Homo sapiens) (P30968 whole entry, looked up): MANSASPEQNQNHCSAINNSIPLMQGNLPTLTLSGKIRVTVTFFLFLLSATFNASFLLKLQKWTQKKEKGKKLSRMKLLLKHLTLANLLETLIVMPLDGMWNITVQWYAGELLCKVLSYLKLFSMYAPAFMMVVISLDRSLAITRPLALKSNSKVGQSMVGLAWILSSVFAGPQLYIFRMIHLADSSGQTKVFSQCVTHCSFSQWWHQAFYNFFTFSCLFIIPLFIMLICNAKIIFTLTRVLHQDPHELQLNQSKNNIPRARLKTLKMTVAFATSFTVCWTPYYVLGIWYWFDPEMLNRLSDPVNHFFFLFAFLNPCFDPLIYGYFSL
How it was run: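 Compounds dissolved in DMSO are pin-transferred onto dye-loaded GnRHR-HEK293 cells, which were seeded 18 h before at 37 C/5% CO2. Calcium signal is read as fluorescence intensity at 1 s intervals for 3 min.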

[4] = target: KiSS-1 receptor (Homo sapiens) (UniProt Q969F8); assay: Human kisspeptin (KISS1R) small molecule agonists, calcium flux assay in KISS1R-HEK293 cells (AID 1920064; active means well fitted curve in the direction sought with a large enough effect in the repeat runs; an effect the other way counts as inactive or inconclusive)
Chain of KiSS-1 receptor (Homo sapiens) (Q969F8 whole entry, looked up): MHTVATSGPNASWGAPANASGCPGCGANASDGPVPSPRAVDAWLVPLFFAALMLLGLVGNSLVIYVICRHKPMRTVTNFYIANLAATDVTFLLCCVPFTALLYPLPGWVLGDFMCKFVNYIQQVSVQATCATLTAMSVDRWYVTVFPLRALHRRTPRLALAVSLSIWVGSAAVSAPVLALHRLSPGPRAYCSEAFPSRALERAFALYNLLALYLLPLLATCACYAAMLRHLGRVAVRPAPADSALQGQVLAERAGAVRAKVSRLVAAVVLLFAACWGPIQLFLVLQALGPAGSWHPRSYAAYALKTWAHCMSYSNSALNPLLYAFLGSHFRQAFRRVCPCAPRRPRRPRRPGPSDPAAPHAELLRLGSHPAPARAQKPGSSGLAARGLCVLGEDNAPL
How it was run: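 Cell line: HEK293, stable human KISS1R. Dye loading 1 h at 37 C after 18 h culture. Read: kinetic fluorescence, 480/540 nm, 3 min at 1 s intervals.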

[5] = G protein-coupled receptor (GPCR) small molecule agonists, calcium flux assay: HEK293 wild type cell line counter screen (AID 1920065)
How it was run: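 Tox21 10K compounds, 15 concentrations each in triplicate, pin-transferred in DMSO onto dye-loaded cells; kinetic read at 480/540 nm for 3 min, 1 s intervals.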

[6] = p53 small molecule agonists, cell-based qHTS assay with human liver microsomes (AID 1963577); further: potency means the concentration at half of the fitted maximal effect;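 on activation: p53 response element beta-lactamase reporter cells with liver microsomes plus NADPH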
How it was run: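 In this qHTS, p53 response-element beta-lactamase cells receive test compound together with a microsome/NADPH activating system (0.5 mg/mL final each) and are incubated 16 h at 37 C before LiveBLAzer fluorescence detection.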

[7] = p53 small molecule agonists, cell-based qHTS assay with rat liver microsomes (AID 1963578)
How it was run: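 Agonist mode in p53RE-bla reporter cells, with compounds co-incubated 16 h at 37 C alongside 0.5 mg/mL rat liver microsomes and 0.5 mg/mL NADPH (final), followed by a 2 h LiveBLAzer detection step.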

[8] = p53 small molecule agonists, cell-based qHTS assay: qHTS cell viability counter screen (AID 1963581); further: nearly all actives have a fitted effect of over 45% in size
How it was run: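 ATP content measured by luminescence in HCT-116 p53RE-bla cells treated 16 h at 37 C, same wells as the reporter screen.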

[9] = p53 small molecule agonists, cell-based qHTS assay (AID 1963582; active means well fitted activation curve with a large enough effect in the signal ratio in the repeat runs, not every such curve was filed as active; the % refers to the signal ratio)
How it was run: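 16 h compound exposure (37 C) of p53 response element–bla cells, preceded by 5 h recovery at 37 C/5% CO2; read-out via LiveBLAzer B/G FRET substrate, 2 h RT, fluorescence intensity.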

[10] = target: 5-hydroxytryptamine receptor 2A (Homo sapiens) (UniProt P28223); assay: 5-hydroxytryptamine receptor 2A (HTR2A) small molecule antagonists, cell-based qHTS assay (AID 1963586); further: nearly all actives have a fitted effect of over 45% in size; further: potency means the concentration at half of the fitted maximal effect
Chain of 5-hydroxytryptamine receptor 2A (Homo sapiens) (P28223 whole entry, looked up): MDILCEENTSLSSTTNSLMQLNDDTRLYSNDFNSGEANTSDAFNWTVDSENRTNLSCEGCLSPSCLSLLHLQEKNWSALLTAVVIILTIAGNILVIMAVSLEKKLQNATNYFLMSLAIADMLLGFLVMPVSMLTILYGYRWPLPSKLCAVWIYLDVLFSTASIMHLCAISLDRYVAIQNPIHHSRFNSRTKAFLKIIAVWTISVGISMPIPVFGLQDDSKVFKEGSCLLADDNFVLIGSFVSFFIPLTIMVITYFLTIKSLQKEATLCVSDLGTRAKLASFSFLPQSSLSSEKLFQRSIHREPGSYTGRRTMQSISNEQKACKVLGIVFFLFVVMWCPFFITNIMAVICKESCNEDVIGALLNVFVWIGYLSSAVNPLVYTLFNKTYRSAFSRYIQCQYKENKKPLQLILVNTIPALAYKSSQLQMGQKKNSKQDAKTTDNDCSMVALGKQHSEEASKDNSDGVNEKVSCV
How it was run: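 CHO cells stably expressing human HTR2A were plated for 18 h at 37 C, then loaded with calcium dye for 1 h. Compounds were preincubated 5 min at room temperature before DOI (4 nM solution) was added. Kinetic fluorescence was read for 3 min.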

[11] = target: Muscarinic acetylcholine receptor M1 (Homo sapiens) (UniProt P11229); assay: Cholinergic receptor muscarinic 1 (CHRM1) small molecule agonists, cell-based qHTS assay (AID 1963589); further: nearly all actives have a fitted effect of over 35% in size
Chain of Muscarinic acetylcholine receptor M1 (Homo sapiens) (P11229 whole entry, looked up): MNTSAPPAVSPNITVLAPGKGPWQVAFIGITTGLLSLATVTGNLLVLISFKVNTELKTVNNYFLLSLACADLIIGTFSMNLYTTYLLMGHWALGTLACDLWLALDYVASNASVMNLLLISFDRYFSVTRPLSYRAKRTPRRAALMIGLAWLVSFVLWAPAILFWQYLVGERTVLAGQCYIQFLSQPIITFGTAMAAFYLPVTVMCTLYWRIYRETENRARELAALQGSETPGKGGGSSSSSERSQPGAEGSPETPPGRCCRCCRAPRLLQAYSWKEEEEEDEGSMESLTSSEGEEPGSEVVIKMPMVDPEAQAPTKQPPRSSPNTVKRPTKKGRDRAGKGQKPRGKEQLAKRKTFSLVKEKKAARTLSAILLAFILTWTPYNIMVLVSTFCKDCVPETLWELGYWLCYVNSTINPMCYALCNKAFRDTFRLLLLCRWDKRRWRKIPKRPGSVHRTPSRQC
How it was run: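 Homogeneous fluorescence calcium flux, agonist mode. Human M1-expressing CHO cells; compound dosed at 15 concentrations, three independent runs; signal sampled every 1 sec.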

[12] = cAMP Responsive Elements (CRE) small molecule agonists, cell-based qHTS assay (AID 1963590)
How it was run: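 HEK 293T cells stably bearing CRE-bla were plated at 2,000 cells per well and rested 18 h. Compounds, positive controls or DMSO were added for 3 h at 37 C. LiveBLAzer B/G substrate was then loaded for 2 h at room temperature.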

[13] = cAMP Responsive Elements (CRE) small molecule antagonists, cell-based qHTS assay (AID 1963591; active means well fitted inhibition curve with a large enough effect in the signal ratio in the repeat runs, not every such curve was filed as active; the % refers to the signal ratio)
How it was run: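 First, CRE-bla HEK293T cells settled 18 h at 37 C. Next, compound and 0.25 uM final NKH477 were applied for 3 h. Last, LiveBLAzer B/G substrate was loaded for 2 h at room temperature.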

[14] = target: D(2) dopamine receptor (Homo sapiens) (UniProt P14416); assay: Dopamine D2 receptor (DRD2) small molecule agonists, cell-based qHTS assay (AID 1963594); further: nearly all actives have a fitted effect of over 35% in size; further: potency means the concentration at half of the fitted maximal effect
Chain of D(2) dopamine receptor (Homo sapiens) (P14416 whole entry, looked up): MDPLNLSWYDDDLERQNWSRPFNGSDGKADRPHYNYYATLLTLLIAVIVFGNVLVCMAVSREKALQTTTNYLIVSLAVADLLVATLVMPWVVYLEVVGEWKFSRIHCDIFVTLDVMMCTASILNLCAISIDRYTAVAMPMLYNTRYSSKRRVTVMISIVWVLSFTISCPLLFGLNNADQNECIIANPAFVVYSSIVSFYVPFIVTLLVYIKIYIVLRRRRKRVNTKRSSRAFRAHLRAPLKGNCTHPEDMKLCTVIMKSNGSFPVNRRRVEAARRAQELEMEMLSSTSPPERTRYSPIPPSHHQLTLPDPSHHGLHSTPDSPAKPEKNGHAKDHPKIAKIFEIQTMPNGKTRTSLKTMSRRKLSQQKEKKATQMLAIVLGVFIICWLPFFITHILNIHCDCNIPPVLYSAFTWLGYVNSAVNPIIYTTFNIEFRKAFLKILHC
How it was run: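 HEK293 cells stably expressing human DRD2, pre-treated with PDE inhibitor Ro20-1724 (0.1 mM final) and compound 10 min at room temperature, then stimulated with NKH477 (200nM […]) for 30 min. cAMP read by HTRF (665/620 nm).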

[15] = p53 small molecule agonists, cell-based qHTS assay with rat liver microsomes: qHTS cell viability counter screen (AID 1963580); further: nearly all actives have a fitted effect of over 45% in size
How it was run: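 Cytotoxicity counter screen: intracellular ATP measured by CellTiter-Glo luminescence in the same wells as the beta-lactamase reporter read, on HCT-116 p53RE-bla cells exposed 16 h at 37 C to compounds with rat liver microsomes and NADPH, each 0.5 mg/mL final.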

[16] = target: 5-hydroxytryptamine receptor 2A (Homo sapiens) (UniProt P28223); assay: 5-hydroxytryptamine receptor 2A (HTR2A) small molecule agonists, cell-based qHTS assay (AID 1963587); further: nearly all actives have a fitted effect of over 30% in size; further: potency means the concentration at half of the fitted maximal effect
How it was run: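 CHO cells stably expressing human HTR2A, plated 18 h, loaded with calcium dye 1 h at 37 C. Agonist mode: compounds added and intracellular calcium fluorescence recorded kinetically for 2 min at 1 sec intervals.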

[17] = target: Muscarinic acetylcholine receptor M1 (Homo sapiens) (UniProt P11229); assay: Cholinergic receptor muscarinic 1 (CHRM1) small molecule antagonists, cell-based qHTS assay (AID 1963588); further: nearly all actives have a fitted effect of over 40% in size
How it was run: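 Compounds were tested at 15 concentrations in three independent runs. Dye-loaded CHRM1-CHO cells were exposed 5 min at room temperature before stimulation by acetylcholine added at 50nM. Intracellular calcium was read kinetically on FDSS for 3 min.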

[18] = target: Beta-2 adrenergic receptor (Homo sapiens) (UniProt P07550); assay: Adrenergic beta2 receptor (ADRB2) small molecule antagonists, cell-based qHTS assay (AID 1963592); further: series mostly up to about 92 µM; nearly all actives have a fitted effect of over 50% in size
Chain of Beta-2 adrenergic receptor (Homo sapiens) (P07550 whole entry, looked up): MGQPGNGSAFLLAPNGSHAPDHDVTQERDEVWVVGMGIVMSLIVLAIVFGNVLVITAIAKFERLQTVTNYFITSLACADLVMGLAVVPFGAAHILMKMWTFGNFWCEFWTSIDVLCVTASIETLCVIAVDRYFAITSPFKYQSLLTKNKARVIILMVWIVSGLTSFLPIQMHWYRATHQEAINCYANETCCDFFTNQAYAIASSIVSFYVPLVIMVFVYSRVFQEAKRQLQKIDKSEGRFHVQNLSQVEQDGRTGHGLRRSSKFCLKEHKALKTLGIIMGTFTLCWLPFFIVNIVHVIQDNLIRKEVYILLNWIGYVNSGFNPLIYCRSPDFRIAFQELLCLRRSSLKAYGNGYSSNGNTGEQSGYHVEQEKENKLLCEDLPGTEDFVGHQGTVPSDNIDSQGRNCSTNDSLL
How it was run: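 Assay format: CHO-ADRB2 cells, 18-20hr seeding at 37C/5% CO2, then compound plus 1nM isoproterenol agonist mix for 0.5hr RT. Homogeneous time-resolved fluorescence cAMP detection after 1hr, expressed as 665/615 nm ratio.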

[19] = target: D(2) dopamine receptor (Homo sapiens) (UniProt P14416); assay: Dopamine D2 receptor (DRD2) small molecule antagonists, cell-based qHTS assay (AID 1963595; active means well fitted inhibition curve with a large enough effect in the signal ratio in the repeat runs, with a control signal flat; the % refers to the signal ratio)
How it was run: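 In this cell-based antagonist screen, compounds act for 10 min at room temperature before a 30 min challenge with 12 nM quinpirole and 200 nM NKH477. cAMP is quantified by HTRF competition in DRD2-HEK293 cells containing 0.1 mM Ro20-1724.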

[20] = p53 small molecule agonists, cell-based qHTS assay with human liver microsomes: qHTS cell viability counter screen (AID 1963579); further: nearly all actives have a fitted effect of over 45% in size
How it was run: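 Metabolically activated exposure: compounds, human liver microsomes and NADPH (0.5 mg/mL final apiece) were added to p53RE-bla cells seeded 5 h earlier, left 16 h at 37 C, and then assessed for viability by CellTiter-Glo luminescence.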

Row | SMILES | Potency [1] | Potency [2] | Potency [3] | Potency [4] | Potency [5] | Potency [6] | Potency [7] | Potency [8] | Potency [9] | Potency [10] | Potency [11] | Potency [12] | Potency [13] | Potency [14] | Potency [15] | Potency [16] | Potency [17] | Potency [18] | Potency [19] | Potency [20]
1 | COc1cc(CC(C)N)c(OC)cc1Br (configuration not stated) | inactive | inactive | inactive | inactive | inactive | inactive | inactive | inactive | inactive | inactive | inactive | inactive | inactive | 20 µM (active) |  |  |  |  |  | 
2 | CCOC(=O)NC(=S)Nc1ccccc1NC(=S)NC(=O)OCC | inactive | 54.5 µM (active) | inactive | inactive | inactive | inactive | inactive |  |  | inactive | inactive |  |  |  | inactive | inactive | inactive | inactive |  | 
3 | O=C(O)c1ccc2[nH]cc(CCCCN3CC=C(c4ccccc4)CC3)c2c1 | inactive | inactive | inactive | inactive | inactive | inactive | inactive |  | inactive |  | inactive |  |  | 0.0084 µM (active) | inactive | inactive | inactive | inactive | inactive | 
4 | CCOC(=O)NC(C)(C)Cc1ccc(Cl)cc1 | inactive | inactive | inactive | inactive | inactive | inactive |  | inactive | inactive | inactive | inactive | inactive |  | inactive | inactive | inactive | inactive | inactive | inactive | inactive
5 | Cc1cc(C(C)(C)c2ccc(O)c(C)c2)ccc1O | 58.2 µM (active) | inactive | inactive | inactive | inactive | inactive | inactive | inactive |  | 35.7 µM (active) |  |  |  | inactive | inactive | 52.3 µM (active) | inactive | inactive | inactive | 
6 | COP(=O)(OC)Oc1ccc([N+](=O)[O-])cc1 | inactive | inactive | inactive | inactive | inactive | 3.24 µM (active) |  | inactive | inactive | inactive | inactive | inactive | inactive | inactive | inactive | inactive | inactive |  | inactive | inactive
7 | COc1ccc(C(=O)c2c(C)n(CCN3CCOCC3)c3ccccc23)cc1 | inactive | inactive | inactive | inactive | inactive | inactive | inactive | inactive |  |  | inactive |  |  |  |  | inactive | inactive |  | inactive | 
8 | CCC(C)c1cc([N+](=O)[O-])cc([N+](=O)[O-])c1OC(=O)C=C(C)C (configuration not stated) | 48.6 µM (active) | 24.3 µM (active) | inactive | inactive | inactive | inactive | inactive | inactive |  | inactive | inactive |  |  |  | inactive |  | inactive | inactive | inactive | 
9 | Cc1cccc2sc3nncn3c12 | inactive | inactive | inactive | inactive | inactive | inactive |  | inactive | inactive | inactive | inactive |  | inactive | inactive | inactive | inactive | inactive | inactive | inactive | inactive
10 | O=c1[nH]c(Cl)c(Cl)cc1Cl | inactive | inactive | inactive | inactive | inactive | inactive | inactive | inactive |  | inactive |  |  |  | inactive | inactive | inactive | inactive | inactive | inactive | 
11 | CC(Cc1ccccc1)NCCn1cnc2c1c(=O)n(C)c(=O)n2C (configuration not stated) | inactive | inactive | inactive | inactive | inactive | inactive | inactive | inactive | inactive | inactive | inactive | inactive | inactive | inactive | inactive | inactive |  | inactive | inactive | 
12 | CC(C)CCCCCCCOC(=O)c1ccccc1C(=O)OCCCCCCCC(C)C | inactive | inactive | inactive | inactive | inactive | inactive | inactive |  | inactive | inactive | inactive | inactive | inactive | inactive | inactive | inactive | inactive | inactive | inactive | 
13 | CC(=O)[C@H]1CC[C@H]2[C@@H]3CC[C@H]4C[C@H](O)CC[C@]4(C)[C@H]3C(=O)C[C@]12C | inactive | inactive | inactive | inactive | inactive | inactive | inactive | inactive |  |  | inactive | inactive |  | inactive | inactive | inactive | inactive |  | inactive | 
14 | Nc1ccc(Cl)cc1C(=O)c1ccccc1F | inactive | inactive | inactive | inactive | inactive | inactive | inactive |  |  |  | inactive | inactive |  | inactive | inactive | inactive | inactive | inactive | inactive | 
15 | CCN(CC)CCOC(=O)C(O)(c1ccccc1)c1ccccc1 | inactive | inactive | inactive | inactive | inactive | inactive | inactive | inactive | inactive |  |  | inactive | inactive |  | inactive | 1.34 µM (active) |  | inactive | inactive | 
16 | COC(=O)C(C)N(C(=O)c1ccco1)c1c(C)cccc1C (configuration not stated) | inactive | inactive | inactive | inactive | inactive | inactive |  | inactive | inactive | inactive | inactive | inactive |  |  | inactive | inactive | inactive |  | inactive | inactive
17 | O=[N+]([O-])c1ccc2ccc3cccc4ccc1c2c34 | inactive | 61.1 µM (active) | inactive | inactive | inactive | inactive |  | inactive | inactive | inactive | inactive | inactive | inactive | inactive | inactive |  | inactive | inactive | inactive | inactive

Source: PubChem BioAssay (Tox21)
